Hit rate of the full screen: of about 50,000 compounds, about 800 (1.6%) showed an effect of 50% or more. The sample holds strong results, similar compounds and a random draw of the others, so the mix is not that of the screen.
target: Bcl-2-like protein 10 (Homo sapiens) (UniProt Q9HD36); experiment: TR3 peptide-Bcl-B binding displacers, biochemical primary FP assay, phenotype converters (AID 1240); settings: GST-Bcl-B / FITC-TR3 peptide fluorescence polarization; stronger effect = higher value; compound at 3.75 mg/L;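 also: 0% = Bcl-B with tracer peptide and DMSO and 100% = tracer peptide lacking Bcl-B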
Sequence (Q9HD36 whole entry, looked up): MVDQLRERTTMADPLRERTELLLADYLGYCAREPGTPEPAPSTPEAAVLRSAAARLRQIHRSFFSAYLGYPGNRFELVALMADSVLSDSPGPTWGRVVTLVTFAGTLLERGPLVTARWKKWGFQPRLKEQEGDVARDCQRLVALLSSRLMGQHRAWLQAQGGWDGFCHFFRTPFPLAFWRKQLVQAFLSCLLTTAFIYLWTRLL

SMILES	displacement [%]
COc1ccc(-c2nnc(SCC(=O)Nc3ccc(C)cc3Br)o2)cc1	14.5
CCOC(=O)C1=C(O)/C(=C/c2ccc(N(C)C)cc2)SC1=Nc1cccc2ccccc12	168
CCN1C(=O)c2cccc3c(S(=O)(=O)N(C)C)ccc1c23	6.6
COc1cccc(NC(=O)CCCN2C(=O)c3cccc4cccc(c34)C2=O)c1	6.9
Cc1oc2ccc(OC(C)C(=O)O)cc2c1C(=O)O (stereo not drawn)	14.7
COc1ccc(-c2nc3ccccc3o2)cc1NC(=O)c1ccc(Br)o1	63
O=c1[nH]c(=S)[nH]c(O)c1C=Nc1ccc(Cl)c(Cl)c1	-7
O=C(Nc1nc(-c2ccc(Cl)cc2)cs1)c1ccc(S(=O)(=O)N2CCCCC2)cc1	-9.5
Cc1ccc(-c2nc3ccccc3o2)cc1NC(=O)/C=C/c1cccc([N+](=O)[O-])c1	74.2
O=C(CC1S/C(=N\N=C\c2cccs2)NC1=O)Nc1ccc(C(=O)O)cc1 (stereo not drawn)	121
COc1cccc(C2C(C(=O)Nc3ccccc3)=C(C)N=c3s/c(=C\c4ccc(N(C)C)cc4)c(=O)n32)c1 (stereo not drawn)	73.6
Cc1ccc(/C=C/C(=O)Nc2cccc3ccccc23)o1	-7.3
Cc1cccn2c(=O)c(/C=C3\SC(=S)N(C(C)c4ccccc4)C3=O)c(NCCCn3ccnc3)nc12 (stereo not drawn)	8.8
O=C(Nc1ccc(Cl)c(Cl)c1)c1cc([N+](=O)[O-])ccc1N1CCCCC1	14
COc1ccc(NC(=O)Nc2ccccc2C(F)(F)F)cc1	8.4
CCN(CC)c1ccc(/C=N/NS(C)(=O)=O)cc1	7.3
COc1ccc(Br)cc1C(=O)Nc1cccc(-c2nc3ncccc3o2)c1C	-3.8
CN(C)c1ccc(/C=N/NC(=O)CNC(=O)c2ccc(F)cc2)cc1	2.3
COCCOC(=O)c1ccc(NC(=O)c2ccccc2CCc2ccccc2)cc1	7.1
O=C(O)CCC(=O)Nc1ccc2nn(-c3ccccc3)nc2c1	3.6
CCCCOC(=O)c1sc2nc(N)c(C#N)c(-c3ccc(OC)c(OC)c3)c2c1N	167
Cc1c(Cl)cccc1NC(=O)C1c2ccccc2Oc2ccccc21	11.9
O=c1oc2cc(O)c([N+](=O)[O-])cc2cc1-c1csc(-c2cc3ccccc3oc2=O)n1	-10
C/C(=C\C(=O)c1ccc(Cl)cc1)Nc1ccc(Br)c(C)c1	4.4
CCc1ccc(N2C(=O)NC(=O)/C(=C\c3ccc(OCC(=O)O)c(OC)c3)C2=O)cc1	9.9
Cc1ccc(S(=O)(=O)Oc2cccc(/C=c3/sc4nc5ccccc5n4c3=O)c2)cc1	-0.5

SMILES	displacement [%]
Cc1cccc(NC(=O)c2cc3c(ccc4ccccc43)oc2=O)n1	-7
O=C(CSc1nnc(-c2ccco2)n1-c1ccccc1)CSc1nnc(-c2ccco2)n1-c1ccccc1	15.9
CCOC(=O)C1=C(C)N=c2s/c(=C\c3cccc(OC)c3O)c(=O)n2C1c1ccccc1 (stereo not drawn)	-0.2
COc1cc(/C=C(\C#N)c2nc3ccccc3[nH]2)c(Br)cc1O	-96.8
CC1=C(C(=O)OCCc2ccccc2)C(c2ccccc2OCc2ccccc2)C2=C(CCCC2=O)N1 (stereo not drawn)	-6
NC1=NC(=O)/C(=C\c2ccc(S(=O)(=O)O)cc2)S1	12.8
N/C(=N\OC(=O)c1ccc(Cl)c([N+](=O)[O-])c1)c1ccccc1Cl	1.1
CC(C)c1ccc(/C=C2/SC(=O)N(c3ccccc3)C2=O)cc1	1.4
CCOc1cc(/C=N/NC(=O)c2ccncc2)ccc1OC(=O)c1ccc([N+](=O)[O-])cc1	6.9
Cc1ccc(-n2nc3cc(C)c(NC(=O)c4cccc(C)c4)cc3n2)cc1	85.1
CN1C(=O)NC(=O)/C(=C/c2ccc(-c3ccc(Cl)c(Cl)c3)o2)C1=O	-7.2
Cc1cc(NS(=O)(=O)c2ccc(N/C=C/C(=O)c3cccs3)cc2)nc(C)n1	2.1
N#C/C(=C\c1ccco1)c1nc(-c2ccccc2)cs1	58.3
Cc1ccc(-c2nc3cc(Cl)ccc3o2)cc1NC(=O)/C=C/c1cccc([N+](=O)[O-])c1	-18.8
COc1cc(/C=C2\C(=O)NN(c3ccccc3)C2=O)cc(OC)c1OC	-6.6
CCOc1ccc(C(=O)Nc2ccc3oc(-c4ccccc4Br)nc3c2)cc1	14
COc1ccc(C(=O)N2CCCc3ccccc32)cc1OC	-3.3
COc1ccc(CN=Cc2c(O)n(-c3cccc(Cl)c3)c(=O)[nH]c2=O)cc1	81.4
O=C1C(C=NCc2ccc3c(c2)OCO3)=C(O)c2ccccc21	134
COc1c(Cl)cc(C(=O)Nc2c(C)cccc2C)cc1Cl	6.7
COc1ccc(/C=C2\C=C(c3ccc(C)cc3)OC2=O)cc1[N+](=O)[O-]	6.6
CCc1cccc(C)c1NC1C=CS(=O)(=O)C1 (stereo not drawn)	52.3
CCOC(=O)C1=C(c2ccccc2)N=c2s/c(=C\c3cccc(O)c3)c(=O)n2C1c1cccc(OC)c1OC (stereo not drawn)	7.6
CC(=O)Nc1ccc(Nc2nc3ccccc3nc2NS(=O)(=O)c2ccc(Cl)cc2)cc1	-12.5
COc1ccc(NC(=O)C2=C(C)NC(=O)NC2c2cccc(Cl)c2)cc1 (stereo not drawn)	83.7
O=C(Nc1ccc2oc(-c3ccc(Cl)cc3Cl)nc2c1)c1ccc2c(c1)OCCO2	2.1

SMILES	displacement [%]
C/C(=N\Nc1nc(C)cc(-c2ccccc2)n1)c1cccc(N)c1	-15.5
O=C(CSc1nnnn1-c1ccccc1)Nc1ccccc1[N+](=O)[O-]	1.7
Cc1ccc(N2C(=O)NC(=O)/C(=C\c3ccc(N4CCCCC4)o3)C2=O)cc1	-139
O=C(COc1ccccc1Cl)Nc1ccc2nn(-c3ccccc3)nc2c1	78.4
COc1ccc(OC)c(/C=C2\SC(N3CCCC3)=NC2=O)c1	-16.2
O=C(c1cccc(F)c1)N1CCN(c2ccc([N+](=O)[O-])cc2)CC1	118
O=C1N/C(=N\N=C\c2ccccc2F)SC1Cc1ccccc1[N+](=O)[O-] (stereo not drawn)	7.3
COc1cc(C(=O)Nc2nc3ccc4ccccc4c3s2)cc(OC)c1OC	6.6
COc1ccc(OC)c(NS(=O)(=O)c2cccc([N+](=O)[O-])c2)c1	2.1
COc1ccc(NS(=O)(=O)c2cc(C)ccc2C)cc1	2
O=C(O)/C=C\C(=O)Nc1ccc(C(=O)c2ccccc2)cc1	3.2
CC(=O)N(C)c1ccc(NC(=O)c2ccccc2[N+](=O)[O-])cc1	-4
O=c1[nH]c(=S)[nH]c(O)c1C=Nc1cc(Cl)ccc1O	3.2
O=C1C2C(c3ccccc3)C=CC(c3ccccc3)C2C(=O)N1Cc1ccc(F)cc1 (stereo not drawn)	-7.7
Cc1ccccc1N1C(=O)c2cccc3c(N4CCCCC4)ccc(c23)C1=O	15.9
COc1ccc(OC)c(/C=C2/SC(=O)N(CNc3ccc(Br)cc3C)C2=O)c1	90.9
Cc1cccn2c(=O)c(C=O)c(N3CCC(C)CC3)nc12	17
CCOc1ccc(N2C(=O)S/C(=C\c3ccc(C)o3)C2=O)cc1	108
O=[N+]([O-])c1ccc(N2CCOCC2)cc1NC1CC1	4
Cn1c(=O)c(-c2ccccc2N)nc2ccccc21	-5.4
COC(=O)C1C(=O)N(C)C(c2ccccc2)C1C(=O)OC (stereo not drawn)	8.4
COn1c(=O)c(-c2ccccc2)[n+]([O-])c2ccccc21	15.9
CC(=O)C(C(C)=O)c1cc(NS(=O)(=O)c2ccc(C)cc2)c2ccccc2c1O	3.6
COc1ccc(/C=C/C=C2\NC(=S)NC2=O)cc1	128
Cc1cccc(N2C(=O)c3ccc(-c4ccc5c(c4)C(=O)N(c4cccc(C)c4)C5=O)cc3C2=O)c1	6.7
CCN(CC)CCCCCCOc1ccc(OC)cc1	10

SMILES	displacement [%]
COc1ccc(/C=C2/N=C(c3ccc(Br)cc3)OC2=O)cc1	99.4
Cc1c(NC(=O)/C=C/c2cccc([N+](=O)[O-])c2)cccc1-c1nc2ncccc2o1	74.8
N#C/C(=C(/O)C(Cl)(Cl)Cl)c1nc2ccccc2[nH]1	-5.5
Cn1c(/C=C/c2cn(Cc3ccccc3)c3ccccc23)nc2ccccc2c1=O	17.3
COc1ccc(N(CC(=O)NCc2ccccc2)S(=O)(=O)c2ccc(C)cc2)cc1	-1.4
O=C(Nc1ccc(-c2nc3ncccc3o2)cc1)c1ccc(-c2ccc(Br)cc2)o1	88.1
COCCCNC(=O)C(=O)Nc1ccccc1F	-11.9
O=C1NC(=O)N(c2ccccc2)C(=O)/C1=C\c1ccc(-c2ccccc2[N+](=O)[O-])o1	2.7
Cc1cc(C=C2C(=O)c3ccccc3C2=O)c(C)n1-c1cccc(Cl)c1	180
Cc1ccc(S(=O)(=O)Nc2ccccc2C(=O)Nc2ccccc2)cc1	9.6
CCC1=NN2C(=N)/C(=C/c3ccc(-c4ccc([N+](=O)[O-])cc4Br)o3)C(=O)N=C2S1	4
Cc1cc(C=C2C(=O)NC(=O)NC2=O)c(C)n1-c1ccc(F)cc1	4.7
O=C1c2cccc3c(N4CCCCC4)ccc(c23)C(=O)N1c1ccc(Cl)cn1	25.4
C=CCN1C(=O)/C(=C\c2ccccc2OCc2ccc(Cl)cc2)SC1=S	23.3
O=C(Nc1ccc(S(=O)(=O)N2CCc3ccccc32)cc1)c1ccc(Cl)cc1	0.8
CCC(=O)NC(Nc1ccc(OC)cc1)(C(F)(F)F)C(F)(F)F	-2.7
COc1cc(/C=N/NC(=O)CSCc2ccc([N+](=O)[O-])cc2)cc(OC)c1OC	1.6
CCCC(=O)Nc1ccc(-c2nc3cc(C)c(C)cc3o2)c(O)c1	96.8
O=C(O)CCCCCN1C(=O)C(O)=C(C(=O)/C=C/c2ccccc2)C1c1ccccc1 (stereo not drawn)	4.7
CCC12C(=O)C(CC)(C(c3ccccc3)=C1c1ccccc1)C1C(=O)N(c3ccccc3[N+](=O)[O-])C(=O)C12 (stereo not drawn)	2
COc1ccc(C=C2C(=O)c3ccccc3C2=O)c(O)c1	18.4
CCOc1ccccc1NC(=O)c1cc(C(=O)OC)cc([N+](=O)[O-])c1	-7.1
COc1cc(C(=O)Oc2ccc(Cl)cc2C)cc(OC)c1OC	2.1
C=CCN1C(=O)/C(=C\C=C\c2ccccc2)SC1=S	6.3
O=C(NNC(=O)c1cccc(Cl)c1)c1cccc(F)c1	-4.7
